Source: the supplement of paper PMC8866396
± gives the standard deviation of the averaged measurements.

What was measured:
IL-6-GFP PC-9GR = assay: cell viability (CCK-8 OD) relative to DMSO control (fraction of control); higher = more viable cells; settings: compound concentration: 10 uM; treatment time: 48 h
How it was run: (§1)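 PC-9 and PC-9GR lung cancer cells expressing lentiviral IL-6-GFP were plated at 3000 cells/well in 96-well plates and treated for 48 h with each library compound at a final 10 μM. Viability was determined by CCK-8 absorbance as a ratio of each well's optical density to the vehicle control well.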

IL-6-GFP PC-9 = assay: as above; settings: compound concentration: 10 uM; treatment time: 48 h
How it was run: as §1

Row | Compound | cell viability (IL-6-GFP PC-9GR) | cell viability (IL-6-GFP PC-9)
1 | CCCCCCNC(=O)n1cc(F)c(=O)[nH]c1=O [Carmofur] | 0.934 ± 0.022 | 0.906 ± 0.14
2 | CC(C)(C)OC(=O)NC1CCCCC/C=C\C2CC2(C(=O)NS(=O)(=O)C2CC2)NC(=O)C2CC(OC(=O)N3Cc4cccc(F)c4C3)CN2C1=O (stereo not drawn) [Danoprevir (ITMN-191)] | 1.1 ± 0.02 | 0.931 ± 0.15
3 | Nc1nc(F)nc2c1ncn2C1OC(CO)C(O)C1O (stereo not drawn) [Fludarabine] | 0.214 ± 0.12 | 0.232 ± 0.026
4 | CC1CC2C(C(O)CC3(C)C2CCC3(O)C(=O)COC(=O)CCC(=O)O)C2(C)C=CC(=O)C=C12 (stereo not drawn) [Methylprednisolone hemisuccinate] | 0.848 ± 0.037 | 0.911 ± 0.24
5 | Cl.Clc1ccc(CCCOCCCN2CCCCC2)cc1 [Pitolisant hydrochloride] | 0.916 ± 0.11 | 1.13 ± 0.28
6 | N#CC1CC2CC2N1C(=O)C(N)C12CC3CC(CC(O)(C3)C1)C2.O (stereo not drawn) [Saxagliptin hydrate] | 0.79 ± 0.18 | 1.14 ± 0.091
7 | CC(=O)Oc1cccc2c1C(=O)c1c(OC(C)=O)cc(C(=O)O)cc1C2=O [Diacerein] | 1.14 ± 0.39 | 0.97 ± 0.034
8 | Cc1cnc(C(=O)NC2CCCCC/C=C\C3CC3(C(=O)NS(=O)(=O)C3CC3)NC(=O)C3CC(Oc4nc5ccccc5c5ccccc45)CN3C2=O)cn1 (stereo not drawn) [Paritaprevir (ABT-450)] | 0.779 ± 0.2 | 0.874 ± 0.28
9 | COc1cccc2c1C(=O)c1c(O)c3c(c(O)c1C2=O)CC(O)(C(C)=O)CC3OC1CC(N)C(O)C(C)O1.Cl (stereo not drawn) [Daunorubicin HCl] | 0.0902 ± 0.071 | 0.0966 ± 0.039
10 | COc1cc2c(Oc3ccc4[nH]c(C)cc4c3F)ccnc2cc1OCC1(N)CC1.Cl.Cl [Anlotinib (AL3818) dihydrochloride] | 0.463 ± 0.024 | 0.575 ± 0.056
11 | CC#CC(=O)N1CCCC1c1nc(-c2ccc(C(=O)Nc3ccccn3)cc2)c2c(N)nccn12 (stereo not drawn) [Acalabrutinib (ACP-196)] | 1.04 ± 0.36 | 0.78 ± 0.084
12 | CN1CCC(=C2c3ccccc3CCc3cccnc32)CC1.O=C(O)/C=C\C(=O)O.O=C(O)/C=C\C(=O)O [Azatadine dimaleate] | 0.981 ± 0.12 | 0.513 ± 0.013
13 | COc1ccc2cc1Oc1ccc(cc1)CC1c3cc(c(OC)cc3CCN1C)Oc1c(O)c(OC)cc3c1C(C2)N(C)CC3 (single isomer, unassigned; (+)) [(+)-Fangchinoline] | 0.731 ± 0.36 | 0.678 ± 0.23
14 | CNC(=O)c1cc(Oc2ccc(NC(=O)Nc3ccc(Cl)c(C(F)(F)F)c3)cc2)ccn1.Cc1ccc(S(=O)(=O)O)cc1 [Sorafenib Tosylate] | 0.85 ± 0.18 | 0.524 ± 0.017
15 | C=CC1CC1(NC(=O)C1CC(Oc2ncc(OC)c3ccc(Cl)cc23)CN1C(=O)C(NC(=O)OC(C)(C)C)C(C)(C)C)C(=O)NS(=O)(=O)C1CC1 (stereo not drawn) [Asunaprevir] | 1.24 ± 0.26 | 1.05 ± 0.46
16 | CCc1ccc(Cc2ccc3c(c2)C2(OC3)OC(CO)C(O)C(O)C2O)cc1.O (stereo not drawn) [Tofogliflozin(CSG 452)] | 0.92 ± 0.21 | 1.02 ± 0.25
17 | CCCCOc1ccc(C(=O)CCN2CCCCC2)cc1.Cl [Dyclonine HCl] | 1.34 ± 0.43 | 1.12 ± 0.076
18 | Cc1nc(Nc2ncc(C(=O)Nc3c(C)cccc3Cl)s2)cc(N2CCN(CCO)CC2)n1.Cl [Dasatinib hydrochloride] | 0.517 ± 0.025 | 0.438 ± 0.063
19 | CC1(C)OC2CC3C4CCC5=CC(=O)C=CC5(C)C4(F)C(O)CC3(C)C2(C(=O)CO)O1 (stereo not drawn) [Triamcinolone Acetonide] | 1.15 ± 0.023 | 0.9016 ± 0.0065
20 | COC1CC2CCC(C)C(O)(O2)C(=O)C(=O)N2CCCCC2C(=O)OC(C(C)CC2CCC(OP(C)(C)=O)C(OC)C2)CC(=O)C(C)/C=C(\C)C(O)C(OC)C(=O)C(C)CC(C)/C=C/C=C/C=C/1C (stereo not drawn) [Ridaforolimus (Deforolimus, MK-8669)] | 1.15 ± 0.22 | 0.571 ± 0.42
21 | CCC1(O)C(=O)OCc2c1cc1n(c2=O)Cc2cc3cc(O)ccc3nc2-1 (stereo not drawn) [Hydroxy Camptothecine] | 0.38 ± 0.2 | 0.404 ± 0.042
22 | CCc1cccc2c3c([nH]c12)C(CC)(CC(=O)O)OCC3 (stereo not drawn) [Etodolac] | 1.22 ± 0.018 | 0.989 ± 0.076
23 | Cl.c1ccc(CN(CC2=NCCN2)c2ccccc2)cc1 [Antazoline HCl] | 0.998 ± 0.082 | 1.31 ± 0.11
24 | Cc1ccc(Nc2nccc(N(C)c3ccc4c(C)n(C)nc4c3)n2)cc1S(N)(=O)=O [Pazopanib] | 0.795 ± 0.041 | 0.725 ± 0.062
